This passage reports sensor-assay potency score (higher = more potent) results from the OligoGym collection.
Note: reference of the scale not given here.

For this experiment, the target named is CRYGS. In words: pooled miR-30 sensor sort-seq; sequence = guide strand. As to conditions: shRNA.
Sequence TATACTGGCCTCCACTAGGCAG yielded a sensor-assay potency score (higher = more potent) of -0.983.

For the sequence TTTTTGTCTTCATAGAAAGTAA, the sensor-assay potency score (higher = more potent) was -0.778.

TTGAAAATTTTTGTCTTCATAG displayed a sensor-assay potency score (higher = more potent) of -1.17.

On to AAAGATCTGAATCTTATACTGG, for which the sensor-assay potency score (higher = more potent) turned out to be 0.0834.

In the case of TAATGGAGTTGCAGCGACTTAG, the sensor-assay potency score (higher = more potent) was -1.4.

Regarding TGATGGAAGGGCAATCTTCGGT, the sensor-assay potency score (higher = more potent) was -1.06.

On to TATGTGTGGAAATCTGCACAGT, for which the sensor-assay potency score (higher = more potent) is -0.978.

Turning to TACAGGAGTGGATCTCTCGCAT, the sensor-assay potency score (higher = more potent) was -0.237.

Turning to TTCATAGAAAGTAATCTTGGTT, the sensor-assay potency score (higher = more potent) was -0.0295.

In turn, TCCACTTTAATGGAGTTGCAGC yielded a sensor-assay potency score (higher = more potent) of -1.52.

The sequence TTTCTCAAAGATCTGAATCTTA returned a sensor-assay potency score (higher = more potent) of 0.174.

On to TTACAGGAGTGGATCTCTCGCA, for which the sensor-assay potency score (higher = more potent) worked out at 0.0996.

On to TTAATGGAGTTGCAGCGACTTA, for which the sensor-assay potency score (higher = more potent) was -1.8.

For TTTGTCTTCATAGAAAGTAATC, the sensor-assay potency score (higher = more potent) is -1.62.

Regarding TGAAATTGCTCCATGATGGAAG, the sensor-assay potency score (higher = more potent) was -0.169.

TGGAGTTGCAGCGACTTAGGTA: the sensor-assay potency score (higher = more potent) was -0.835.
